Consider 29 sequences from PMC11006913.

Positions count from the first letter of the chain named.

Test in all cases: PBM; 200 nM protein, PBS
Common to all, as to details: dsDNA, one strand shown

Test [1] has as its target ALX4 (Homo sapiens, UniProt Q9H161 200-286).
Test [2] deals with T1, PAX4 (Homo sapiens, UniProt O43316 9-242, R200K).
T1 sequence: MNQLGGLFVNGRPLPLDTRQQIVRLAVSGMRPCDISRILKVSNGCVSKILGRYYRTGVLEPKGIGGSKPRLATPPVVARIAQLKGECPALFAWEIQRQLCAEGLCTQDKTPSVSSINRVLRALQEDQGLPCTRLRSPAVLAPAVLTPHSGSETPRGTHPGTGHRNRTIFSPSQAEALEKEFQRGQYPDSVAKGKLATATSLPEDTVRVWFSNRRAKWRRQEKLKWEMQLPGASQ

The target of test [3] is PRRX1 (Homo sapiens, UniProt P54821 80-166, F113S).
Test [4] deals with T2, PAX4 (Homo sapiens, UniProt O43316 9-242).
T2 sequence: T1 sequence with K192R

Test [5] concerns the target HOXB6 (Homo sapiens, UniProt P17509 132-218, K202E).
The target of test [6] is ALX4 (Homo sapiens, UniProt Q9H161 200-286, Q225E).
Test [7] deals with ALX3 (Homo sapiens, UniProt O95076 139-225, N203Q).
The target in test [8] is T3, PAX4 (Homo sapiens, UniProt O43316 9-242, R200Q).
T3 sequence: T1 sequence with K192Q

A further test concerns the target ALX1 (Homo sapiens, UniProt Q15699 118-204, L144R).
In test [9] the target is T4, PAX4 (Homo sapiens, UniProt O43316 9-242, F177V).
T4 sequence: T1 sequence with F169V, K192R

Test [10] concerns the target ALX3 (Homo sapiens, UniProt O95076 139-225).
Test [11] concerns the target T5, PAX4 (Homo sapiens, UniProt O43316 9-242, F177Y).
T5 sequence: T1 sequence with F169Y, K192R

The target of test [12] is ALX3 (Homo sapiens, UniProt O95076 139-225, L168Q).
Test [13] concerns the target ALX3 (Homo sapiens, UniProt O95076 139-225, L168V).
For test [14], the target named is T6, PAX4 (Homo sapiens, UniProt O43316 9-242, R227W).
T6 sequence: T1 sequence with K192R, R219W

For test [15], the target named is ALX3 (Homo sapiens, UniProt O95076 139-225, N203S).
The target of test [16] is HOXB6 (Homo sapiens, UniProt P17509 132-218).
Another test deals with T7, NKX2-6 (Homo sapiens, UniProt A6NCS4 118-204, R150C).
T7 sequence: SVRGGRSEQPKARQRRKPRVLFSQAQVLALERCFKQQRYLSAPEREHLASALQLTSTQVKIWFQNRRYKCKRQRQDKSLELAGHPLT

Test [17] concerns the target MSX2 (Homo sapiens, UniProt P35548 130-214, R199I).
In test [18] the target is MSX2 (Homo sapiens, UniProt P35548 130-214).
Test [19] concerns the target MSX2 (Homo sapiens, UniProt P35548 130-214, F161Y).
Test [20] addresses PRRX1 (Homo sapiens, UniProt P54821 80-166).

Chain of ALX4 (Homo sapiens, UniProt Q9H161 200-286, Q225E) (Q9H161 200-286 Q225E): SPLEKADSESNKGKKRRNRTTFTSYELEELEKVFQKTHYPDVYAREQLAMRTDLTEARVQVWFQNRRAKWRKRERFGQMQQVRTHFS
Chain of PRRX1 (Homo sapiens, UniProt P54821 80-166, F113S) (P54821 80-166 F113S): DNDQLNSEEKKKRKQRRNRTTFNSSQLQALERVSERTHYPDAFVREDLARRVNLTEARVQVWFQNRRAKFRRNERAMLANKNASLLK
Chain of HOXB6 (Homo sapiens, UniProt P17509 132-218) (P17509 132-218): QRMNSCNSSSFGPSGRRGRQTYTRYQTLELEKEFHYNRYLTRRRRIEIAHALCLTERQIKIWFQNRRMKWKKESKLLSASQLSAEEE
Chain of HOXB6 (Homo sapiens, UniProt P17509 132-218, K202E) (P17509 132-218 K202E): as the sequence (P17509 132-218) above, with K71E counted along it
Chain of ALX4 (Homo sapiens, UniProt Q9H161 200-286) (Q9H161 200-286): as the sequence (Q9H161 200-286 Q225E) above, with E26Q counted along it
Chain of ALX3 (Homo sapiens, UniProt O95076 139-225, L168V) (O95076 139-225 L168V): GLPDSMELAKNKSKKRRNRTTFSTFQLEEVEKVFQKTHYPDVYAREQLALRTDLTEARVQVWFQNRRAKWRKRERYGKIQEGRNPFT
Chain of ALX3 (Homo sapiens, UniProt O95076 139-225, N203Q) (O95076 139-225 N203Q): as the sequence (O95076 139-225 L168V) above, with V30L, N65Q counted along it
Chain of PRRX1 (Homo sapiens, UniProt P54821 80-166) (P54821 80-166): as the sequence (P54821 80-166 F113S) above, with S34F counted along it
Chain of ALX3 (Homo sapiens, UniProt O95076 139-225, L168Q) (O95076 139-225 L168Q): as the sequence (O95076 139-225 L168V) above, with V30Q counted along it
Chain of ALX3 (Homo sapiens, UniProt O95076 139-225, N203S) (O95076 139-225 N203S): as the sequence (O95076 139-225 L168V) above, with V30L, N65S counted along it
Chain of ALX3 (Homo sapiens, UniProt O95076 139-225) (O95076 139-225): as the sequence (O95076 139-225 L168V) above, with V30L counted along it
Chain of ALX1 (Q15699 118-204 L144R): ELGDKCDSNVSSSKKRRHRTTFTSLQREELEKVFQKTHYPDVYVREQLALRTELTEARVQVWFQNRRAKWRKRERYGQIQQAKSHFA
Chain of MSX2 (Homo sapiens, UniProt P35548 130-214, R199I) (P35548 130-214 R199I): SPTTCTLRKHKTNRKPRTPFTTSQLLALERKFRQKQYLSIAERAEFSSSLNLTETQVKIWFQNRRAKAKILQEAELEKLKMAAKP
Chain of MSX2 (Homo sapiens, UniProt P35548 130-214) (P35548 130-214): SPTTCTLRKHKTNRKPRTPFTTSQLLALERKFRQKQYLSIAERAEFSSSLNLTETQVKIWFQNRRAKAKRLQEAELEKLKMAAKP
Chain of MSX2 (Homo sapiens, UniProt P35548 130-214, F161Y) (P35548 130-214 F161Y): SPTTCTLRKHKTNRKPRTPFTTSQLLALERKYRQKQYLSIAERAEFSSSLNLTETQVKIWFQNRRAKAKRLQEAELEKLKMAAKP

For the sequence ATTAATTC, the binding signal is 13.6 upbm affinity estimate (log intensity, higher = more binding, comparable within an allelic series) in the test with ALX4 [1]; 11.9 upbm affinity estimate (log intensity, higher = more binding, comparable within an allelic series) with PAX4 [2]; 11.1 upbm affinity estimate (log intensity, higher = more binding, comparable within an allelic series) with PRRX1 [3]; 12.5 upbm affinity estimate (log intensity, higher = more binding, comparable within an allelic series) in the test with PAX4 [4]; 9.98 upbm affinity estimate (log intensity, higher = more binding, comparable within an allelic series) in the test with HOXB6 [5]; 12.7 upbm affinity estimate (log intensity, higher = more binding, comparable within an allelic series) with ALX4 [6]. Besides, the binding signal in the test with ALX3 [7] is 8.41 upbm affinity estimate (log intensity, higher = more binding, comparable within an allelic series); with PAX4 [8], 12.1 upbm affinity estimate (log intensity, higher = more binding, comparable within an allelic series); with ALX1 it was 11.1 upbm affinity estimate (log intensity, higher = more binding, comparable within an allelic series); in the test with PAX4 [9], 10.7 upbm affinity estimate (log intensity, higher = more binding, comparable within an allelic series); with ALX3 [10], 12.2 upbm affinity estimate (log intensity, higher = more binding, comparable within an allelic series); with PAX4 [11], 11.2 upbm affinity estimate (log intensity, higher = more binding, comparable within an allelic series). The binding signal in the test with ALX3 [12] was 10.2 upbm affinity estimate (log intensity, higher = more binding, comparable within an allelic series); with ALX3 [13], 9.68 upbm affinity estimate (log intensity, higher = more binding, comparable within an allelic series); with PAX4 [14], 11 upbm affinity estimate (log intensity, higher = more binding, comparable within an allelic series); in the test with ALX3 [15], 8.51 upbm affinity estimate (log intensity, higher = more binding, comparable within an allelic series).

With CCTGCAGG, the binding signal in the test with ALX4 [1] is 8.12 upbm affinity estimate (log intensity, higher = more binding, comparable within an allelic series); in the test with HOXB6 [5], 9.05 upbm affinity estimate (log intensity, higher = more binding, comparable within an allelic series); in the test with ALX4 [6], 8.04 upbm affinity estimate (log intensity, higher = more binding, comparable within an allelic series); with HOXB6 [16] it was 8.92 upbm affinity estimate (log intensity, higher = more binding, comparable within an allelic series).

In the case of ACAGCTCT, the binding signal with ALX4 [1] was 8.24 upbm affinity estimate (log intensity, higher = more binding, comparable within an allelic series); with ALX4 [6], 8.19 upbm affinity estimate (log intensity, higher = more binding, comparable within an allelic series).

For CCACCGGC, the binding signal was 8.04 upbm affinity estimate (log intensity, higher = more binding, comparable within an allelic series) with ALX4 [1]; 8.97 upbm affinity estimate (log intensity, higher = more binding, comparable within an allelic series) with HOXB6 [5]; 7.94 upbm affinity estimate (log intensity, higher = more binding, comparable within an allelic series) in the test with ALX4 [6]; 9.32 upbm affinity estimate (log intensity, higher = more binding, comparable within an allelic series) in the test with NKX2-6; 9.39 upbm affinity estimate (log intensity, higher = more binding, comparable within an allelic series) in the test with MSX2 [17]; 7.68 upbm affinity estimate (log intensity, higher = more binding, comparable within an allelic series) with ALX3 [7]. For the same sequence, the binding signal in the test with MSX2 [18] was 9.41 upbm affinity estimate (log intensity, higher = more binding, comparable within an allelic series); in the test with ALX3 [10], 7.64 upbm affinity estimate (log intensity, higher = more binding, comparable within an allelic series); with ALX3 [12], 7.76 upbm affinity estimate (log intensity, higher = more binding, comparable within an allelic series); with ALX3 [13], 7.67 upbm affinity estimate (log intensity, higher = more binding, comparable within an allelic series); in the test with MSX2 [19], 9.32 upbm affinity estimate (log intensity, higher = more binding, comparable within an allelic series); with ALX3 [15] it was 7.64 upbm affinity estimate (log intensity, higher = more binding, comparable within an allelic series). For the same sequence, the binding signal with HOXB6 [16] is 8.83 upbm affinity estimate (log intensity, higher = more binding, comparable within an allelic series).

On to TCAATGAA, for which the binding signal in the test with ALX4 [1] was 10.1 upbm affinity estimate (log intensity, higher = more binding, comparable within an allelic series); with ALX4 [6], 9.63 upbm affinity estimate (log intensity, higher = more binding, comparable within an allelic series).

AGCAGCTC: the binding signal with ALX4 [1] is 8.01 upbm affinity estimate (log intensity, higher = more binding, comparable within an allelic series); with ALX4 [6], 8.09 upbm affinity estimate (log intensity, higher = more binding, comparable within an allelic series).

For the sequence ATTAACCA, the binding signal in the test with ALX4 [1] is 12.4 upbm affinity estimate (log intensity, higher = more binding, comparable within an allelic series); with ALX4 [6] it was 11.3 upbm affinity estimate (log intensity, higher = more binding, comparable within an allelic series).

Turning to AACTTACA, the binding signal with ALX4 [1] is 9.85 upbm affinity estimate (log intensity, higher = more binding, comparable within an allelic series); with ALX4 [6], 9.42 upbm affinity estimate (log intensity, higher = more binding, comparable within an allelic series).

Take GAGGGAGC: the binding signal with ALX4 [1] was 8.04 upbm affinity estimate (log intensity, higher = more binding, comparable within an allelic series); in the test with ALX4 [6], 8.01 upbm affinity estimate (log intensity, higher = more binding, comparable within an allelic series).

As for GCATTTGA, the binding signal with ALX4 [1] is 9.56 upbm affinity estimate (log intensity, higher = more binding, comparable within an allelic series); with ALX4 [6] it was 9.16 upbm affinity estimate (log intensity, higher = more binding, comparable within an allelic series).

As for GGCATGCC, the binding signal is 8.37 upbm affinity estimate (log intensity, higher = more binding, comparable within an allelic series) with ALX4 [1] and 8.31 upbm affinity estimate (log intensity, higher = more binding, comparable within an allelic series) in the test with ALX4 [6].

With CCCTCACG, the binding signal with ALX4 [1] was 8.1 upbm affinity estimate (log intensity, higher = more binding, comparable within an allelic series); in the test with ALX4 [6], 8.28 upbm affinity estimate (log intensity, higher = more binding, comparable within an allelic series).

As for CCTAGGAC, the binding signal was 7.82 upbm affinity estimate (log intensity, higher = more binding, comparable within an allelic series) in the test with ALX4 [1] and 8.1 upbm affinity estimate (log intensity, higher = more binding, comparable within an allelic series) with ALX4 [6].

Consider GCTCAAGC, for which the binding signal with ALX4 [1] was 8.08 upbm affinity estimate (log intensity, higher = more binding, comparable within an allelic series); in the test with ALX4 [6], 8.25 upbm affinity estimate (log intensity, higher = more binding, comparable within an allelic series).

For ACTTACCG, the binding signal with ALX4 [1] is 9.9 upbm affinity estimate (log intensity, higher = more binding, comparable within an allelic series); with ALX4 [6] it was 9.28 upbm affinity estimate (log intensity, higher = more binding, comparable within an allelic series).

Take CGGCCGAC: the binding signal with ALX4 [1] was 7.76 upbm affinity estimate (log intensity, higher = more binding, comparable within an allelic series); in the test with ALX4 [6], 8.04 upbm affinity estimate (log intensity, higher = more binding, comparable within an allelic series).

As to GACGCGGC, the binding signal in the test with ALX4 [1] was 8.04 upbm affinity estimate (log intensity, higher = more binding, comparable within an allelic series); with ALX4 [6], 8.07 upbm affinity estimate (log intensity, higher = more binding, comparable within an allelic series).

For the sequence GGTGGCCA, the binding signal with ALX4 [1] was 8.06 upbm affinity estimate (log intensity, higher = more binding, comparable within an allelic series); in the test with ALX4 [6], 8.37 upbm affinity estimate (log intensity, higher = more binding, comparable within an allelic series).

As to CGTAATCA, the binding signal with ALX4 [1] is 11.9 upbm affinity estimate (log intensity, higher = more binding, comparable within an allelic series); with ALX4 [6], 10.6 upbm affinity estimate (log intensity, higher = more binding, comparable within an allelic series).

For the sequence ATTACGAA, the binding signal with ALX4 [1] is 11.4 upbm affinity estimate (log intensity, higher = more binding, comparable within an allelic series); with ALX4 [6] it was 10.3 upbm affinity estimate (log intensity, higher = more binding, comparable within an allelic series).

Consider CTCTAGGA, for which the binding signal with ALX4 [1] is 8.21 upbm affinity estimate (log intensity, higher = more binding, comparable within an allelic series); with ALX4 [6] it was 8.12 upbm affinity estimate (log intensity, higher = more binding, comparable within an allelic series).

Consider ATCAATCA, for which the binding signal with ALX4 [1] is 11.7 upbm affinity estimate (log intensity, higher = more binding, comparable within an allelic series); with ALX4 [6], 10.5 upbm affinity estimate (log intensity, higher = more binding, comparable within an allelic series).

Regarding CATCAATC, the binding signal in the test with ALX4 [1] was 10.6 upbm affinity estimate (log intensity, higher = more binding, comparable within an allelic series); in the test with HOXB6 [5] it was 9.69 upbm affinity estimate (log intensity, higher = more binding, comparable within an allelic series); in the test with HOXB6 [16] it was 10.5 upbm affinity estimate (log intensity, higher = more binding, comparable within an allelic series).

On to GGAAGCCA, for which the binding signal was 8.23 upbm affinity estimate (log intensity, higher = more binding, comparable within an allelic series) in the test with ALX4 [1] and 8.17 upbm affinity estimate (log intensity, higher = more binding, comparable within an allelic series) in the test with ALX4 [6].

Consider ATTTTCTC, for which the binding signal with ALX4 [1] is 10.1 upbm affinity estimate (log intensity, higher = more binding, comparable within an allelic series); with ALX4 [6], 9.45 upbm affinity estimate (log intensity, higher = more binding, comparable within an allelic series).

For the sequence AGCCGTGC, the binding signal with ALX4 [1] was 7.92 upbm affinity estimate (log intensity, higher = more binding, comparable within an allelic series); with ALX4 [6], 8.07 upbm affinity estimate (log intensity, higher = more binding, comparable within an allelic series).

For the sequence GAGCACCC, the binding signal with ALX4 [1] is 7.99 upbm affinity estimate (log intensity, higher = more binding, comparable within an allelic series); with PRRX1 [3], 9.2 upbm affinity estimate (log intensity, higher = more binding, comparable within an allelic series); in the test with ALX4 [6] it was 8.37 upbm affinity estimate (log intensity, higher = more binding, comparable within an allelic series); with PRRX1 [20], 9.01 upbm affinity estimate (log intensity, higher = more binding, comparable within an allelic series).

As to GAGGACCC, the binding signal in the test with ALX4 [1] is 7.88 upbm affinity estimate (log intensity, higher = more binding, comparable within an allelic series); in the test with PRRX1 [3], 9.19 upbm affinity estimate (log intensity, higher = more binding, comparable within an allelic series); with ALX4 [6], 7.98 upbm affinity estimate (log intensity, higher = more binding, comparable within an allelic series); in the test with PRRX1 [20], 9.51 upbm affinity estimate (log intensity, higher = more binding, comparable within an allelic series).

For the sequence CTCTCGCC, the binding signal with ALX4 [1] is 7.89 upbm affinity estimate (log intensity, higher = more binding, comparable within an allelic series); with ALX4 [6], 8.06 upbm affinity estimate (log intensity, higher = more binding, comparable within an allelic series).
